Results from paper PMC4336329 (PLoS ONE, 2015).
The campaign covered roughly 310,000 compounds. About 14,000 (4.5%) showed an effect of 50% or more. Effects have a minus sign here. The entries come from a sample that favours strong results as a whole.
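Further: peak tail current of the secondary pulse compared with the same well before compound.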

The compounds below were run against human ether-à-go-go-related gene (hERG) potassium channel (human, UniProt Q12809) (assay: primary screen, population patch clamp on CHO cells stably expressing hERG; higher = less effect of the substance).
Chain of human ether-à-go-go-related gene (hERG) potassium channel (Q12809 whole entry, looked up): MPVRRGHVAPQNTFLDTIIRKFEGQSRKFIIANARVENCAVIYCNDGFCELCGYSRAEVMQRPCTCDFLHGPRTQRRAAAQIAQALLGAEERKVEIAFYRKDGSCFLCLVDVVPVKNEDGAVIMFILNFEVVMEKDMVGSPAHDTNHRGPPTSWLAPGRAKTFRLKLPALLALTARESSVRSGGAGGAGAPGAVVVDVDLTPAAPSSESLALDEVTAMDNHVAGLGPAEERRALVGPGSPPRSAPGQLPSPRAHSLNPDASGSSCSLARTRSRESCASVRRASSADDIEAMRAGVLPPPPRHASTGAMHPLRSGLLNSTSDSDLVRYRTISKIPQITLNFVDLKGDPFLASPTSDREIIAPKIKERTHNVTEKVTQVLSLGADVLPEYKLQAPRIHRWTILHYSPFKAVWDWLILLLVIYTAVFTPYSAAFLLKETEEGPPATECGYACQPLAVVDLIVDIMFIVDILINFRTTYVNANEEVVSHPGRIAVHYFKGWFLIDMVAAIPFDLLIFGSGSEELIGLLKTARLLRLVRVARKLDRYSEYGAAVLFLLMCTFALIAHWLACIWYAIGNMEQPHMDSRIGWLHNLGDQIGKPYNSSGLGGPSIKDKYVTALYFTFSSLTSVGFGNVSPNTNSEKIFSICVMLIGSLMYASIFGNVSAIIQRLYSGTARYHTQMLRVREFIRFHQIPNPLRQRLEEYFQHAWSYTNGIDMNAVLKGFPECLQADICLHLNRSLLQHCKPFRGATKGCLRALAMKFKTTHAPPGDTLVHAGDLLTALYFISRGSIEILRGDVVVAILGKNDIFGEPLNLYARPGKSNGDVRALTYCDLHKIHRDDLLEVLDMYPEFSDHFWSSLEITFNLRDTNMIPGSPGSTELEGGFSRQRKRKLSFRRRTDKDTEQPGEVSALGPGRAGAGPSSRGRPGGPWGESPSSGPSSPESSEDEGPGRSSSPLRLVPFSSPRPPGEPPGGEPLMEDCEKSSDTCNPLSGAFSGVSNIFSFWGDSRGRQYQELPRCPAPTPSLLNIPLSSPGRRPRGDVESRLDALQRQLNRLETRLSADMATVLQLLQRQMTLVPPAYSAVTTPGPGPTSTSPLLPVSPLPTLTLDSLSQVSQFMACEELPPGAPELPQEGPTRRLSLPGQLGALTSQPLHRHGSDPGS
With `COc1cc(/C=C/C(=O)N(Cc2ccccc2)c2ccccn2)cc(OC)c1OC` the “hERG current change (%, negative = inhibition) at 10uM” value was -23.2%. `COc1ccc(CCNCc2ccccc2)cc1.O=C(O)C(=O)O` was tested, and the “hERG current change (%, negative = inhibition) at 10uM” value was -23.9%. For `O=C(OCC#CCSc1nnc(-c2cccc3ccccc23)o1)c1ccco1`, the “hERG current change (%, negative = inhibition) at 10uM” value was -2.9%. In the case of `Cc1cc(-c2ccc(C)c(S(=O)(=O)N3CCN(C(=O)c4ccco4)CC3)c2)on1`, the “hERG current change (%, negative = inhibition) at 10uM” value is reported as -51.8%. `Cl.Clc1ccc(OCCCCN2CCc3ccccc3C2)cc1` was tested, and the “hERG current change (%, negative = inhibition) at 10uM” value was -68.1%. In the case of `O=C(Nc1ccc(Cl)cc1)OCc1cc(-c2ccccc2Cl)on1`, the “hERG current change (%, negative = inhibition) at 10uM” value is reported as 7.51%. In the case of `CC(=O)c1ccc(OCC(O)CN2CCN(c3ccc(F)cc3)CC2)cc1.Cl` (stereo not shown), the “hERG current change (%, negative = inhibition) at 10uM” value is reported as -67.4%. For `Cc1ccc2c(CN3CCN(CCO)CC3)cc(=O)oc2c1C`, the “hERG current change (%, negative = inhibition) at 10uM” value was -15.5%. In the case of `O=C(COc1ccc(S(=O)(=O)N2CCCCC2)cc1)N1CCN(Cc2ccccc2)CC1`, the “hERG current change (%, negative = inhibition) at 10uM” value is reported as -32.5%. With `O=C(C1CC1)N1CCN(c2ccc(F)cc2)CC1` the “hERG current change (%, negative = inhibition) at 10uM” value was 13%. `Cc1ccccc1Nc1ncnc2c1cnn2Cc1ccccc1` was tested, and the “hERG current change (%, negative = inhibition) at 10uM” value was -10.8%. `Cl.c1ccc(CNc2ncnc3ccccc23)cc1` was tested, and the “hERG current change (%, negative = inhibition) at 10uM” value was 4.3%. For `COc1ccc2c(c1)cc1n2CCN2CCCN=C12.Cl`, the “hERG current change (%, negative = inhibition) at 10uM” value was -51.6%. In the case of `CCN(Cc1ccncc1)C(=O)c1cc(COc2ccc(OC)cc2Cl)on1`, the “hERG current change (%, negative = inhibition) at 10uM” value is reported as -22.6%. For `O=C(Nc1ccc2c(c1)OCO2)c1cnn2c1NC(c1ccco1)CC2C(F)(F)F` (stereo not shown), the “hERG current change (%, negative = inhibition) at 10uM” value was -4.57%. `COc1ccc(C(=O)N2CCCC2=O)cc1` was tested, and the “hERG current change (%, negative = inhibition) at 10uM” value was 17%. With `Cc1ccc(Cl)cc1N1CCN(C(=O)c2ccc(CS(=O)Cc3ccc(Cl)cc3)o2)CC1` (stereo not shown) the “hERG current change (%, negative = inhibition) at 10uM” value was 13.9%. For `CCCOc1ccc(C(=O)NNC(=O)c2cccc(S(=O)(=O)N3CCN(C(C)=O)CC3)c2)cc1OC`, the “hERG current change (%, negative = inhibition) at 10uM” value was -13.8%. `O=C(NCc1ccccc1)C1=C[C@H](C2CCCCC2)C[C@H](OCCCCO)O1` was tested, and the “hERG current change (%, negative = inhibition) at 10uM” value was -3.07%. With `C=CCNc1nc(-c2c(C)nc3ncccn23)cs1` the “hERG current change (%, negative = inhibition) at 10uM” value was -0.737%. For `Cc1cc(C)c(OCC(=O)Nc2cccc(O)c2)cc1C`, the “hERG current change (%, negative = inhibition) at 10uM” value was 10.9%. With `COC(=O)C1=C(C)N(Cc2ccccc2)C(=NCCCCO)N[C@H]1c1ccccc1` the “hERG current change (%, negative = inhibition) at 10uM” value was -53.2%. `O=C(N/N=C\c1ccc[nH]1)c1cncc(Br)c1` was tested, and the “hERG current change (%, negative = inhibition) at 10uM” value was 3.82%. In the case of `Cc1noc(NS(=O)(=O)c2ccc(NC(=O)C34CCC(CC3)C4)cc2)c1C`, the “hERG current change (%, negative = inhibition) at 10uM” value is reported as -9.55%. With `Cc1ccc(C2=NN(CC(=O)NCc3ccccn3)C(=O)CC2)cc1` the “hERG current change (%, negative = inhibition) at 10uM” value was -11.6%. In the case of `COc1ccc(/C=C/C(=O)NC(=S)N2CCN(c3ccccn3)CC2)cc1`, the “hERG current change (%, negative = inhibition) at 10uM” value is reported as -6.85%. `COc1ccccc1N1CCN(C(=O)CSc2ncccc2-c2nc3ccccc3[nH]2)CC1` was tested, and the “hERG current change (%, negative = inhibition) at 10uM” value was -23.7%. For `COc1ccccc1NS(=O)(=O)c1ccc(Cl)c(NC(=O)c2sc3cc(Cl)ccc3c2Cl)c1`, the “hERG current change (%, negative = inhibition) at 10uM” value was 22.1%. With `O=[N+]([O-])c1ccc(Sc2ccccn2)nc1` the “hERG current change (%, negative = inhibition) at 10uM” value was 10.8%. For `Cn1c(=O)oc2cc(S(=O)(=O)CCC(=O)NCCc3ccccc3)ccc21`, the “hERG current change (%, negative = inhibition) at 10uM” value was 7.46%. With `CCNCC(O)c1cccc(O)c1` (stereo not shown) the “hERG current change (%, negative = inhibition) at 10uM” value was 20.8%. `CC(Oc1ccc(F)cc1)C(=O)Nc1nc(-c2ccccn2)cs1` (stereo not shown) was tested, and the “hERG current change (%, negative = inhibition) at 10uM” value was -76.3%. `CCOC(=O)c1cc2c(=O)n3ccccc3nc2n(Cc2ccco2)c1=NC(=O)c1cccc(OC)c1` was tested, and the “hERG current change (%, negative = inhibition) at 10uM” value was -43.8%. `CC(=O)c1cccc(NC(=O)CCNC(=O)c2ccccc2Cl)c1` was tested, and the “hERG current change (%, negative = inhibition) at 10uM” value was 11.4%. `N#Cc1ccc(CSc2nnc(-c3c[nH]c4ccccc34)n2-c2ccccc2)cc1` was tested, and the “hERG current change (%, negative = inhibition) at 10uM” value was 5.38%. For `COc1ccc(N2CCN(CCNC(=O)Nc3cc(Cl)ccc3OC)CC2)cc1`, the “hERG current change (%, negative = inhibition) at 10uM” value was 3.23%. In the case of `COc1ccccc1NC(=O)c1cc(OC)c(OC)cc1[N+](=O)[O-]`, the “hERG current change (%, negative = inhibition) at 10uM” value is reported as 4.44%. With `CC(=O)N(c1ccccc1)C1SC(=O)N(c2ccccc2)C1=O` (stereo not shown) the “hERG current change (%, negative = inhibition) at 10uM” value was 13.9%. In the case of `O=[N+]([O-])c1ccc(Nc2ccccn2)c([N+](=O)[O-])c1`, the “hERG current change (%, negative = inhibition) at 10uM” value is reported as -4.46%. `Cc1ccc(C(=O)N[C@@H](C)CN2C3=NC[C@H](Cc4ccccc4)N3C[C@H]2Cc2ccc(O)cc2)cc1Br` was tested, and the “hERG current change (%, negative = inhibition) at 10uM” value was -82.5%. `O=C(O)c1ccc(COc2ccc([N+](=O)[O-])cc2)o1` was tested, and the “hERG current change (%, negative = inhibition) at 10uM” value was 23.2%. `COC(=O)c1ccc(NC(=O)c2ccc3c(c2)C(=O)N(Cc2cccnc2)C3=O)cc1` was tested, and the “hERG current change (%, negative = inhibition) at 10uM” value was -23.2%. `C/C(CC(=O)Nc1ccc2c(c1)OCCO2)=N\NC(=O)Cc1ccccc1` was tested, and the “hERG current change (%, negative = inhibition) at 10uM” value was -9.4%. `Nc1nc2n(n1)C(c1cccs1)CC(c1ccc(Br)cc1)N2` (stereo not shown) was tested, and the “hERG current change (%, negative = inhibition) at 10uM” value was -57.5%. With `CNc1nc(N(C)C)nc(N(C)C)n1` the “hERG current change (%, negative = inhibition) at 10uM” value was -7.71%. `Cn1c(=O)c2c(nc(CN3CCc4ccccc4C3)n2Cc2ccc(Cl)cc2)n(C)c1=O` was tested, and the “hERG current change (%, negative = inhibition) at 10uM” value was 0.125%.
